In the supplement of paper PMC9694430:
Structures can show the parent of a compound that is named as a salt.

Key:
Assay in all cases: thermal shift delta Tm vs DMSO control; higher = stronger stabilization (binding)
Conditions in all cases: 12.5 µM; protein concentration 2 µM
LOC_OS01G01410-cb001 = tested on: LOC_OS01G01410-cb001
Outline: (§1)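 Rice kinase domain constructs were expressed in E. coli, purified, and tested by differential scanning fluorimetry with compound added in DMSO. Each well of a 96-well plate held 19.5 μl of 2 μM kinase in 100 mM potassium phosphate pH 7.5, 150 mM NaCl, 10% glycerol and 5 × SYPRO Orange, and fluorescence was read from 25°C to 95°C at 0.05°C/s. The melting temperature shift is the mean of triplicates, taken against protein with DMSO alone after Boltzmann fitting.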

LOC_OS01G02750-cb003 = tested on: LOC_OS01G02750-cb003
Outline: as §1

LOC_OS01G10900-cb004 = tested on: LOC_OS01G10900-cb004
Outline: as §1

LOC_OS01G13800-cb001 = tested on: LOC_OS01G13800-cb001
Outline: as §1

LOC_OS01G14860-cb001 = tested on: LOC_OS01G14860-cb001
Outline: as §1

LOC_OS01G21960-cb002 = tested on: LOC_OS01G21960-cb002
Outline: as §1

LOC_OS01G39600-cb002 = tested on: LOC_OS01G39600-cb002
Outline: as §1

LOC_OS01G48390-cb002 = tested on: LOC_OS01G48390-cb002
Outline: as §1

LOC_OS01G51400-cb002 = tested on: LOC_OS01G51400-cb002
Outline: as §1

LOC_OS01G52050-cb004 = tested on: T1, LOC_OS01G52050-cb004
T1 sequence (whole entry): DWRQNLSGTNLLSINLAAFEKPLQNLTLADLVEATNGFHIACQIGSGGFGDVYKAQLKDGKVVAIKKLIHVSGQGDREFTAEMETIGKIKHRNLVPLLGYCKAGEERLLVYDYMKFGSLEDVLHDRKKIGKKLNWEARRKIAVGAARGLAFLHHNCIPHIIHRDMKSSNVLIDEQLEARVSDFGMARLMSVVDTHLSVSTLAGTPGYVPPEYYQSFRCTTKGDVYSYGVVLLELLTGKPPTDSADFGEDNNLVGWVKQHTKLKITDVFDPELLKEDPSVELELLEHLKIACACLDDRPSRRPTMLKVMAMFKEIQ
Outline: as §1

SMILES	thermal shift delta Tm (LOC_OS01G01410-cb001) [°C]	thermal shift delta Tm (LOC_OS01G02750-cb003) [°C]	thermal shift delta Tm (LOC_OS01G10900-cb004) [°C]	thermal shift delta Tm (LOC_OS01G13800-cb001) [°C]	thermal shift delta Tm (LOC_OS01G14860-cb001) [°C]	thermal shift delta Tm (LOC_OS01G21960-cb002) [°C]	thermal shift delta Tm (LOC_OS01G39600-cb002) [°C]	thermal shift delta Tm (LOC_OS01G48390-cb002) [°C]	thermal shift delta Tm (LOC_OS01G51400-cb002) [°C]	thermal shift delta Tm (LOC_OS01G52050-cb004) [°C]
CN(C)S(=O)(=O)c1ccc2c(c1)/C(=C/c1cc3c([nH]1)CCCC3)C(=O)N2	0	6.57	2.65	1.7	1.95	3.86	3.22	2.42	3.07	13
CCn1c(-c2nonc2N)nc2c(C#CC(C)(C)O)ncc(OC[C@H]3CCCNC3)c21	1.38	0.87	0.42	0.37	3.95	0.53	0.32	0.07	0.09	0.04
COc1cc2ncc(-c3ccccc3)nc2cc1OC [Tyrphostin AG 1296]	2.03	1.6	0.44	-0.26	0.28	0	0.47	0.55	0.63	1.69
COc1cc(OC)cc(N(CCNC(C)C)c2ccc3ncc(-c4cnn(C)c4)nc3c2)c1	0.55	1.27	0.16	0.03	0.57	0.2	1.11	2.48	0.26	2.05
Cc1cc2c(F)c(Oc3ncnn4cc(OC[C@@H](C)O)c(C)c34)ccc2[nH]1	1.69	0.24	0.93	0.42	0.41	0.22	0.2	0.6	0	0.2
C[C@@H](Nc1cc(F)cc(F)c1)c1cc(C(=O)N(C)C)cc2c(=O)cc(N3CCOCC3)oc12	0.11	1.11	0.28	0.04	0.22	-0.4	-0.77	0.46	0.01	-0.12
Cc1cc(Nc2cc(N3CCN(C)CC3)nc(/C=C/c3ccccc3)n2)n[nH]1 [ENMD-2076 L-(+)-Tartaric acid]	2.38	2.56	1.86	-0.25	4.33	2.63	1.94	3.3	0.81	4.1
CC(C)c1c2cc(-c3ccnc(NC4CCC(NC5CCOCC5)CC4)n3)ccc2nn1C (stereo not given)	1.15	4.38	1.83	-0.3	7.15	2.64	1.1	2.74	0.39	2.13
O=C1Cc2c([nH]c3ccc(Br)cc23)-c2ccccc2N1 [Kenpaullone]	1.3	3.93	3.23	1.78	7.46	1.74	2.16	3.44	0.72	5.21
CN1CCN(c2cccc(Nc3nc4c(-c5ccc(S(C)(=O)=O)cc5)cccn4n3)c2)CC1	2.06	0.63	1.02	-0.37	0.51	1.39	2.12	1.12	0.39	2.68
Nc1nc(N)c(N=O)c(OCC2CCCCC2)n1	0.83	0.95	0.44	-0.3	1.5	1.67	-1.66	0.08	0.44	1.13
COc1ccc(-c2ccc3ncc4c(c3c2)n(-c2ccc(N3CCNCC3)c(C(F)(F)F)c2)c(=O)n4C)cn1	1.5	2.95	0.97	0.05	2.59	2.58	0.22	0.42	-0.17	4.2
CNS(=O)(=O)C[C@H]1CC[C@H](N(C)c2[nH]cnc3nccc2-3)CC1 [Oclacitinib]	0.92	1.16	0.3	0.42	2.09	0.79	1.81	2.77	0.26	1.43
Cc1ccc(NC(=O)c2ccc(CN3CCN(C)CC3)cc2)cc1Nc1nccc(-c2cccnc2)n1 [Imatinib Mesylate (STI571)]	1.08	0.88	1.18	0.6	0.15	0.23	0.07	0.86	0.08	0.02
O=c1sn(-c2cccc3ccccc23)c(=O)n1Cc1ccccc1 [Tideglusib]	0.61	-1.04	-0.23	0.16	0.15	0.39	1.37	0.44	0.24	0.37
Nc1nc2cc(-c3ccc4ncc(C(=O)N5CCOCC5)n4c3)ccc2o1 [Serabelisib (INK-1117,MLN-1117,TAK-117)]	0.8	1.57	2.36	0.43	1.16	0.81	0.1	0.39	0.34	3.87
CCCNC(=O)Nc1ccc(Oc2ncnc3cc(OC)c(OC)cc23)cc1Cl	0.04	0.33	-0.21	-0.35	-0.27	0.37	0.76	0.53	-0.13	1.02
c1nc2c(NC3CCCCC3)nc(Nc3ccc(N4CCOCC4)cc3)nc2[nH]1 [Reversine]	5.03	0.7	0.47	0.43	2.02	2.54	5.31	-0.29	1.66	5.54
COc1ccc2c(c1)[C@]1(C[C@H]1c1ccc3c(/C=C/c4ccc(CN5C[C@@H](C)O[C@@H](C)C5)cc4)n[nH]c3c1)C(=O)N2	1.94	8.4	1.53	-0.69	1.2	0.67	2.15	1.77	1.27	4.31
CN1CCN(c2ccc(-c3ccncc3-c3cc(F)c(O)c(F)c3)cc2)CC1	0.42	0.81	-0.45	0.02	0.46	0.1	-0.43	-0.15	0.11	0.14
